Columns and labels:
Assay in all cases: log2 ratio of Biotin-Ahx-Ub-VS probe labelling (fragment/DMSO); higher = less target engagement (more negative = stronger competition), active = hit call of the paper (q ≤ 0.05, log2 ratio ≤ -1)
Details in all cases: compound concentration: 200 uM; treatment time: 3 h
[1] = target: USP34 (UniProt Q70CQ2)
Summary of the method: (§1)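 Labelled DUBs from HEK293T lysate were NeutrAvidin-enriched, digested with LysC and trypsin, and run by diaPASEF LC-MS/MS. Before that, each 495 µg sample in Tris/CHAPS/IGEPAL buffer with protease inhibitors was treated in triplicate with fragment at 200 µM or vehicle for 3 h, then with Biotin-Ahx-Ub-VS at 0.5 µM final for 1 h. Values are average log2 ratios of fragment over vehicle by unpaired t-test, based on global-median-normalised Spectronaut label-free quantities from proteins with ≥2 unique peptides.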

[2] = target: T1, USP36 (UniProt Q9P275)
T1 sequence (whole entry): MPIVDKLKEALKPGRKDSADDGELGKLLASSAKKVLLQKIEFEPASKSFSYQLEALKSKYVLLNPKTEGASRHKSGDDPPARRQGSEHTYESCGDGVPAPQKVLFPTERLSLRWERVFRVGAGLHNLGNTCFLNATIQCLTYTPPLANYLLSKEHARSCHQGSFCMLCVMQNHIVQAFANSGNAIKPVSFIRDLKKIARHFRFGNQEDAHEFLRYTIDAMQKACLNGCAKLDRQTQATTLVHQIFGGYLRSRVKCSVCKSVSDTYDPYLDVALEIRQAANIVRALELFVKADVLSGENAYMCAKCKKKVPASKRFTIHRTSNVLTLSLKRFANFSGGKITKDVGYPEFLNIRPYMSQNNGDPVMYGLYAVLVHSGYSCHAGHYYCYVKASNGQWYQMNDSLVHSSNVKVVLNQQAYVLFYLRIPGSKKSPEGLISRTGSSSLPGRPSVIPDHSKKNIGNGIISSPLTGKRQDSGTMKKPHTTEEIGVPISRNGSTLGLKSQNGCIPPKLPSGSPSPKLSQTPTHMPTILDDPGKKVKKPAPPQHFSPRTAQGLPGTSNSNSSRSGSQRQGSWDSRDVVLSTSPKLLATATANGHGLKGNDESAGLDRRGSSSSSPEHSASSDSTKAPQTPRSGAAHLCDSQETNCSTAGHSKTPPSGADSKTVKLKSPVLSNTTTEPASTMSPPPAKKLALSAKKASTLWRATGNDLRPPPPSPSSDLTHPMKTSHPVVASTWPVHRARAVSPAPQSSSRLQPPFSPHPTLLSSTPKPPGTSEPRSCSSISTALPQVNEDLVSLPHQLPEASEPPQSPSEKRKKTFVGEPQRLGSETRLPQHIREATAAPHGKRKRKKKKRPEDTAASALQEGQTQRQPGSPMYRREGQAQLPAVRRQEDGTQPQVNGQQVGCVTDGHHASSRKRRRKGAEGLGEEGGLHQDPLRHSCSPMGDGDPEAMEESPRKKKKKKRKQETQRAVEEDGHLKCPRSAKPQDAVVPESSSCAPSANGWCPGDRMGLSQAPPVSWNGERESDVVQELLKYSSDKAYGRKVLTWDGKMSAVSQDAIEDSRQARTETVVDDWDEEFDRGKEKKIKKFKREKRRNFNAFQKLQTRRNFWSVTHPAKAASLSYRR
Summary of the method: as §1

[3] = target: T2, USP38 (UniProt Q8NB14)
T2 sequence (whole entry): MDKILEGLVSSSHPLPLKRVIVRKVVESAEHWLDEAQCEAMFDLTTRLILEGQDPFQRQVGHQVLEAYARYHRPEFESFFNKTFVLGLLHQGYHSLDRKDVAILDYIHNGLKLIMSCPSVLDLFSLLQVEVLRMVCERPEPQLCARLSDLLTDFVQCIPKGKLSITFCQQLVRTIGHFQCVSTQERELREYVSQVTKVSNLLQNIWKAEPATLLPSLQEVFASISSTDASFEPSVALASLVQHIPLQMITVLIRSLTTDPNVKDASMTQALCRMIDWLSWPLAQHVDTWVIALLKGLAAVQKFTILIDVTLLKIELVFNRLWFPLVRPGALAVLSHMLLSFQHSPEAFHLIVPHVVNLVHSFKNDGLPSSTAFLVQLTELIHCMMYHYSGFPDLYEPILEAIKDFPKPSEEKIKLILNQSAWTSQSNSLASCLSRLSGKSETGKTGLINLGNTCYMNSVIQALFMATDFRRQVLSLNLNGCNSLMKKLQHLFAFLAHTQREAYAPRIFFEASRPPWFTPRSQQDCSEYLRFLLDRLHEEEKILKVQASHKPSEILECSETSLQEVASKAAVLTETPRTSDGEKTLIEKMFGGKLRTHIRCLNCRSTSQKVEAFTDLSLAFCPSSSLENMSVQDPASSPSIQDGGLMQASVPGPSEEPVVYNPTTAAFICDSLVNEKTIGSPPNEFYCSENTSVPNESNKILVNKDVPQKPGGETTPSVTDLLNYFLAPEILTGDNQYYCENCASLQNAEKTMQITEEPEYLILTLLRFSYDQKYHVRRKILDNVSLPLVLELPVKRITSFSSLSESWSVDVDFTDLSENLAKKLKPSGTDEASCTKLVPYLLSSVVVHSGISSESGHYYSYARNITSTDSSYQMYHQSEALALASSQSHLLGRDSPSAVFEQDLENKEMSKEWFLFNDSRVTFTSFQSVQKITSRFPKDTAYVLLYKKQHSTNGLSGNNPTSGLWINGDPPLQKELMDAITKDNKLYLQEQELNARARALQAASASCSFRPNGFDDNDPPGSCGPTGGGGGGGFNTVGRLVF
Summary of the method: as §1

[4] = target: T3, USP39 (UniProt Q53GS9)
T3 sequence (whole entry): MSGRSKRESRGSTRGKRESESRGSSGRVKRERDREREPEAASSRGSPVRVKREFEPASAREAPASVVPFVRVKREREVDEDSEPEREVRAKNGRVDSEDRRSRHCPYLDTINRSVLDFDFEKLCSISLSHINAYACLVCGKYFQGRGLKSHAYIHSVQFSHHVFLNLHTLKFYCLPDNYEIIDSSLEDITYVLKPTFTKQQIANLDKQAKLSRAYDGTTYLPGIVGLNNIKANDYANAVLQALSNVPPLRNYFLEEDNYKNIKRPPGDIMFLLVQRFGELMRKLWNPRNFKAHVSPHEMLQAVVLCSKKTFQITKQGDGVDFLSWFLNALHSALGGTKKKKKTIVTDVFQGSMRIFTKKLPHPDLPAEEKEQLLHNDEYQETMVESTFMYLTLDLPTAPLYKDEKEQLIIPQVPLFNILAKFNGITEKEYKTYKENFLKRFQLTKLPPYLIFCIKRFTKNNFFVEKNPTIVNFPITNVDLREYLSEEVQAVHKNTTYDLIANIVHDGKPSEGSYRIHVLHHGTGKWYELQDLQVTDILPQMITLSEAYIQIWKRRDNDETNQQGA
Summary of the method: as §1

[5] = target: T4, USP4 (UniProt Q13107)
T4 sequence (whole entry): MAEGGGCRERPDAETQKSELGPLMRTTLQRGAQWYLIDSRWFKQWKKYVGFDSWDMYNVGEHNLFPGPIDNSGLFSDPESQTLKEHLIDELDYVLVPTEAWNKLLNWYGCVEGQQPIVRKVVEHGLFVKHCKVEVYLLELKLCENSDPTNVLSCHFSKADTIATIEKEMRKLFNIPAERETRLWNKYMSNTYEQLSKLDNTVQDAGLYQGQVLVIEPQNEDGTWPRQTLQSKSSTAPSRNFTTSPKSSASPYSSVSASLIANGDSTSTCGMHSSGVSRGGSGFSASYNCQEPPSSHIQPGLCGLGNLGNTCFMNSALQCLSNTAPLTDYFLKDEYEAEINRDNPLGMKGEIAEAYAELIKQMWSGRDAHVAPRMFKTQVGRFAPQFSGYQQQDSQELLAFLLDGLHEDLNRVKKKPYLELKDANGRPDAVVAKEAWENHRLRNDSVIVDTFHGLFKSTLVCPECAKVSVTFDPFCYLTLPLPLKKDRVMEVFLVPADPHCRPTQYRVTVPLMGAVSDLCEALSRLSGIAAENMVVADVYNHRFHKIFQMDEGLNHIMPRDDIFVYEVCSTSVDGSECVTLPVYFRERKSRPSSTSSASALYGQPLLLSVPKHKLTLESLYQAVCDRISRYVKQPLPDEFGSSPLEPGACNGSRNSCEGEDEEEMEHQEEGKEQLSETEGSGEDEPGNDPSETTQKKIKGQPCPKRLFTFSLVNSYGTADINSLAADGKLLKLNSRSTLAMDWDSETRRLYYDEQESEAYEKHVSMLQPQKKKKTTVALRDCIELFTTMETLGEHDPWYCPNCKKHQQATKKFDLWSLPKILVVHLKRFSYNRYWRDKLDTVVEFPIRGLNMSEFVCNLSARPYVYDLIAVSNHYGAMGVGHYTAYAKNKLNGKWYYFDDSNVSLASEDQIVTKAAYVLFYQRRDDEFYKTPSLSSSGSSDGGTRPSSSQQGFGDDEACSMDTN
Summary of the method: as §1

Measured: log2 ratio of Biotin-Ahx-Ub-VS probe labelling

Chain of USP34 (Q70CQ2 whole entry, the tested form may be a part): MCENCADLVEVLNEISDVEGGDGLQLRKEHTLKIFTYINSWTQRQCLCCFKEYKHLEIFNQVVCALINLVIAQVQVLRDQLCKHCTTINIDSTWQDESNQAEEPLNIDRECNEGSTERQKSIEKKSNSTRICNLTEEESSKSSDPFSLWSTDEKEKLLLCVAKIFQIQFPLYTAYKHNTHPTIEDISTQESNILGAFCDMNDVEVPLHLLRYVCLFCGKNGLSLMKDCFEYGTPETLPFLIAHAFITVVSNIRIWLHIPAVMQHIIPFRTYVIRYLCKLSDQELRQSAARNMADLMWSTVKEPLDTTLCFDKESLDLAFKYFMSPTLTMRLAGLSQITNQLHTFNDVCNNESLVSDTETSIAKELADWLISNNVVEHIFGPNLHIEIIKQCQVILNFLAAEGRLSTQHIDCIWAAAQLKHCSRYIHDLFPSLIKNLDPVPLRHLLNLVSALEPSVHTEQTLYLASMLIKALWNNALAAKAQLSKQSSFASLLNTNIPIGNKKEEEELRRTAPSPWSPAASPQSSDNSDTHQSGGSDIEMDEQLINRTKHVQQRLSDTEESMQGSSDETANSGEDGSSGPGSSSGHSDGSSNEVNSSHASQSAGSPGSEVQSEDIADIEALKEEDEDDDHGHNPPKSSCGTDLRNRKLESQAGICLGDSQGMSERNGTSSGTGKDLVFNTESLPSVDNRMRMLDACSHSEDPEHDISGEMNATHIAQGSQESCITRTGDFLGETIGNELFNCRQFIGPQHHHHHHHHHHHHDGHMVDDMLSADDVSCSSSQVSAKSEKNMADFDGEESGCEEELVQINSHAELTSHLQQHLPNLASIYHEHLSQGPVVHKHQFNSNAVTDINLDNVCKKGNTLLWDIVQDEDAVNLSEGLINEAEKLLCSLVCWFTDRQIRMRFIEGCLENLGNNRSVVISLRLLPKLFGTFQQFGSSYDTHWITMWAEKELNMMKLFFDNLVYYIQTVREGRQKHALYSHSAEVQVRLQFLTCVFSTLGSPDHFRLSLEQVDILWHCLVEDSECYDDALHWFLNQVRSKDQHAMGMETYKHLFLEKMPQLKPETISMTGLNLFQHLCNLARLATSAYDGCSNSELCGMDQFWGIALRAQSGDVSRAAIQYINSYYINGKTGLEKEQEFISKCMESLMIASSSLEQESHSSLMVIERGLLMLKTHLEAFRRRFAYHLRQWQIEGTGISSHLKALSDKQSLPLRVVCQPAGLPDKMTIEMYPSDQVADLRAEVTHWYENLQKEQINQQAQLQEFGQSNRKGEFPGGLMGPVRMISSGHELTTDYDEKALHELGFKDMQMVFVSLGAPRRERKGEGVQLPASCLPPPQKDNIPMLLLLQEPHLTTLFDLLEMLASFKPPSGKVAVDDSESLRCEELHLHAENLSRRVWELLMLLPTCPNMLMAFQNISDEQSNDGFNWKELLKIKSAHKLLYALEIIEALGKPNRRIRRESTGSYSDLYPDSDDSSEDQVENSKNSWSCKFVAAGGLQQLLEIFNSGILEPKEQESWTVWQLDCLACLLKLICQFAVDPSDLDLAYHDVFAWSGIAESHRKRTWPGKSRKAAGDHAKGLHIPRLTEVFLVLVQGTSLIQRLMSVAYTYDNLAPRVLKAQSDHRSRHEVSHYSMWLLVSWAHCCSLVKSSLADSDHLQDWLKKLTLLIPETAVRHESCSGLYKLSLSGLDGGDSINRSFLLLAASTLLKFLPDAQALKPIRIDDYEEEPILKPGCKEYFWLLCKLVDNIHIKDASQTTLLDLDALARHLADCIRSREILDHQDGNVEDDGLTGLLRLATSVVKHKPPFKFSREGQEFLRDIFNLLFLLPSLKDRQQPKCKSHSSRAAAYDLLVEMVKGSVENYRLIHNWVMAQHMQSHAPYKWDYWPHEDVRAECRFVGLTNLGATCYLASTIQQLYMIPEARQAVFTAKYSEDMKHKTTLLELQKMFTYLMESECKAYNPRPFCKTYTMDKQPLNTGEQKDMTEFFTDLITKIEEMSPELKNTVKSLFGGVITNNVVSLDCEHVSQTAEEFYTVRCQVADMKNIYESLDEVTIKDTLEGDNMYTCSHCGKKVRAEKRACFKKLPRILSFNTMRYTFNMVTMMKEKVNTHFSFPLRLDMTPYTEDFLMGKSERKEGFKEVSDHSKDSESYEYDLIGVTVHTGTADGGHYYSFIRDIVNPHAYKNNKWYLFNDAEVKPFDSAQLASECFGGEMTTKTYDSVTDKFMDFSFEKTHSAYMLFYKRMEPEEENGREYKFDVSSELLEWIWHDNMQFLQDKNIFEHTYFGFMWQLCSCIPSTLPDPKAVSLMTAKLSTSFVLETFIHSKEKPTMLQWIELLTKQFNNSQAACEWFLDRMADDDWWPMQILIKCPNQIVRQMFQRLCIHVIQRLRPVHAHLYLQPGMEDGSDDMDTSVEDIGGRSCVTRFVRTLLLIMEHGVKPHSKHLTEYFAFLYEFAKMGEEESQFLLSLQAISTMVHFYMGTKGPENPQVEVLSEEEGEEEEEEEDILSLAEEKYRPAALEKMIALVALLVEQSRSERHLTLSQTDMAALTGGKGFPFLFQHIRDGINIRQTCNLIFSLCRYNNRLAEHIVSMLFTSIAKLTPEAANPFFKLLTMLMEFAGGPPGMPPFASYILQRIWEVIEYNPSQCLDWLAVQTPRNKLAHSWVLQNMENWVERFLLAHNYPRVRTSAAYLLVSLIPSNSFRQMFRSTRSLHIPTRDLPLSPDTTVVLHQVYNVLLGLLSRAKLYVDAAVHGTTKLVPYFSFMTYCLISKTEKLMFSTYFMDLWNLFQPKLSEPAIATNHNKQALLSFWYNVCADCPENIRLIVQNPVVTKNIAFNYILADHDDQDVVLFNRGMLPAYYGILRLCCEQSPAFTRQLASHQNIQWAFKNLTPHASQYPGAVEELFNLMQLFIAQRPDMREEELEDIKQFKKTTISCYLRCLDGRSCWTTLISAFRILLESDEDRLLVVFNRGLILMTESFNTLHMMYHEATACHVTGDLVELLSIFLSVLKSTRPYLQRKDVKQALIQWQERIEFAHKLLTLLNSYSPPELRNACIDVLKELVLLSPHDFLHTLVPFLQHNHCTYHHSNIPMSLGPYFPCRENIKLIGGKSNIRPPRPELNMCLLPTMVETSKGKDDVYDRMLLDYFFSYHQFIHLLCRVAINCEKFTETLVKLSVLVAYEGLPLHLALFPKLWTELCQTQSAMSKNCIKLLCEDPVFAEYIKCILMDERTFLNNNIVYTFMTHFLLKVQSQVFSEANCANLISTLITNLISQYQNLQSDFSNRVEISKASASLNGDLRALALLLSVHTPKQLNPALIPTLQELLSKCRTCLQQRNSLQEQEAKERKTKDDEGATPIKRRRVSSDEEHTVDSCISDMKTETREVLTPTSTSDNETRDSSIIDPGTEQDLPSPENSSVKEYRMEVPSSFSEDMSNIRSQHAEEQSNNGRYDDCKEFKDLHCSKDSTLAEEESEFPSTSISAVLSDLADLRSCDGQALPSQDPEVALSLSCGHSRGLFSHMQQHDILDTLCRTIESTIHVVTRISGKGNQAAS

O=C(CCl)NCc1ccc(N2CCOCC2)nc1
inactive: [1] -0.0991 | [2] -0.161 | [3] -0.0678 | [4] -0.00187 | [5] 0.0133

Reference: the supplement of paper PMC11732987, “Enantioselective OTUD7B fragment discovery through chemoproteomics screening and high-throughput optimisation” (Communications Chemistry, 2025)
